Reference: PubChem BioAssay (NCATS)
Inconclusive results are not listed. Calls of active or inactive are those of the source. Calls come from the whole dose curve; as a rule, active = well fitted cell-killing curve with a large enough effect; inconclusive = small, poorly fitted or top-dose-only effect, or effect the other way; inactive = flat fitted curve, though single readings scatter.

Key:
Assay in all cases: Primary qHTS to identify gynecologic anti-cancer compounds using libraries of approved drugs and bioactive compounds (AID 1345084); note: nearly all actives have a fitted effect of over 55% in size
C33A = details: Gynecologic cancer cell panel viability, ATPlite luminescence, 48 h; series mostly up to 57.5 µM
Outline: (§1)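 In this quantitative HTS, cell killing is estimated from loss of ATP-dependent luciferase light. Cells see five compound concentrations over a 48 h exposure.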

CAOV3 = details: Gynecologic cancer cell panel viability, ATPlite luminescence, 48 h; series mostly up to 57.5 µM
Outline: as §1

CASKI = details: Gynecologic cancer cell panel viability, ATPlite luminescence, 48 h; series mostly up to 57.5 µM
Outline: as §1

Es-2 = details: Gynecologic cancer cell panel viability, ATPlite luminescence, 48 h; series mostly up to 57.5 µM
Outline: as §1

Hek293T = details: Gynecologic cancer cell panel viability, ATPlite luminescence, 48 h, control line for the selectivity index; series mostly up to 57.5 µM
Outline: as §1

PA-1 = details: Gynecologic cancer cell panel viability, ATPlite luminescence, 48 h; series mostly up to 57.5 µM
Outline: as §1

JEG-3 = details: Gynecologic cancer cell panel viability, ATPlite luminescence, 48 h; series mostly up to 57.5 µM
Outline: as §1

HeLa = details: Gynecologic cancer cell panel viability, ATPlite luminescence, 48 h; series mostly up to 57.5 µM
Outline: as §1

OV90 = details: Gynecologic cancer cell panel viability, ATPlite luminescence, 48 h; series mostly up to 57.5 µM
Outline: as §1
% is set by controls: 0 for no effect and ±100 for the full control effect; potency is the fitted concentration of half-maximal effect.

Fc1ccc(-c2nc(-c3c(F)cccc3F)[nH]c2-c2ccncc2)cc1
inactive: Potency (C33A) | Potency (CAOV3) | Potency (CASKI) | Potency (Es-2) | Potency (Hek293T) | Potency (PA-1)

C=C1CC2[C@@]3(C)C=CC(=O)C(C)(C)C3=C(O)C(=O)[C@@]2(C)C2(C(=O)OC)C(=O)C(C)OC(=O)[C@@]12C (stereo not given in full)
inactive: Potency (C33A) | Potency (CAOV3) | Potency (CASKI) | Potency (Es-2) | Potency (JEG-3)

C=C1CC(=O)C2OC2(C)CC2OC(=O)C(=C)C2C(O)C1OC(=O)/C(C)=C\C (stereo not given)
inactive: Potency (C33A) | Potency (CAOV3) | Potency (CASKI) | Potency (HeLa) | Potency (JEG-3) | Potency (OV90) | Potency (PA-1)

C=C1C(=O)O[C@@H]2C[C@@]3(C)C[C@@H](O)C[C@H](C)C3=C[C@H]12
inactive: Potency (C33A) | Potency (CAOV3) | Potency (CASKI) | Potency (HeLa) | Potency (Hek293T) | Potency (JEG-3) | Potency (OV90) | Potency (PA-1)

C=C(C(=O)O[C@H]1C/C(C)=C/CC/C(CO)=C/[C@H]2OC(=O)C(=C)[C@H]12)C(O)CO (stereo not given in full)
inactive: Potency (C33A) | Potency (CAOV3) | Potency (CASKI) | Potency (HeLa) | Potency (Hek293T) | Potency (OV90) | Potency (PA-1)

CS(=O)(=O)Nc1ccc2oc3c(OC(F)F)ccc(C(=O)Nc4c(Cl)cncc4Cl)c3c2c1
inactive: Potency (C33A) | Potency (CAOV3) | Potency (CASKI) | Potency (Es-2) | Potency (Hek293T) | Potency (JEG-3) | Potency (OV90) | Potency (PA-1)

O=C(CNC(=O)c1cccc(C(F)(F)F)c1)N[C@@H]1CCN(Cc2ccc(Cl)cc2)C1
inactive: Potency (C33A) | Potency (CAOV3) | Potency (CASKI) | Potency (HeLa) | Potency (Hek293T) | Potency (JEG-3) | Potency (OV90) | Potency (PA-1)

COc1ccc([C@H]2OC[C@H]3O[C@@H](O[C@H]4[C@@H]2NC[C@@H]4O)[C@H](O)[C@H]3O)cc1
active: Potency (C33A) 7.08 µM | Potency (CAOV3) 2.82 µM | Potency (CASKI) 5.01 µM | Potency (Es-2) 4.47 µM | Potency (Hek293T) 3.16 µM | Potency (JEG-3) 5.01 µM | Potency (PA-1) 5.01 µM

c1ccc(-c2ccc(CNc3nc(-c4ccccn4)nnc3-c3ccccc3)cc2)cc1
inactive: Potency (JEG-3)
active: Potency (C33A) 12.6 µM | Potency (CAOV3) 8.91 µM | Potency (CASKI) 11.2 µM | Potency (Es-2) 17.8 µM | Potency (OV90) 7.08 µM

N#Cc1cc(CN2CCC(Nc3ncnc4sc(Cl)cc34)CC2)ccc1F
inactive: Potency (C33A) | Potency (CAOV3) | Potency (CASKI) | Potency (HeLa) | Potency (JEG-3)

C#CC(=O)N(c1ccc(OC)cc1OC)C(C(=O)NCC(=O)OCC)c1cccs1 (stereo not given)
active: Potency (C33A) 5.01 µM | Potency (CAOV3) 1.78 µM | Potency (CASKI) 22.4 µM | Potency (Es-2) 1.41 µM | Potency (JEG-3) 15.8 µM | Potency (PA-1) 1.58 µM

Cc1c(C(=O)Nc2ccc(N3CCC(N4CCOCC4)CC3)c(C#N)c2)cnn1-c1ccc(Cl)cc1
active: Potency (C33A) 0.891 µM | Potency (JEG-3) 0.794 µM
inactive: Potency (CAOV3) | Potency (CASKI) | Potency (HeLa)

CC(=O)O[C@H]1[C@@]2(O)C[C@H](C)[C@H](OC(=O)c3ccccc3)[C@@H]2[C@@H](OC(=O)CO)[C@]2(OC(C)=O)C[C@H]3C(=O)C(C)(C)C[C@@H]3[C@@]1(C)[C@H]2OC(C)=O
inactive: Potency (C33A) | Potency (CAOV3) | Potency (CASKI) | Potency (HeLa) | Potency (Hek293T) | Potency (JEG-3) | Potency (OV90) | Potency (PA-1)

Cc1c(C2=CCN(C(=O)N(C)C(C)C)CC2)nnn1-c1cccnc1F
inactive: Potency (C33A) | Potency (CAOV3) | Potency (CASKI) | Potency (Es-2) | Potency (Hek293T) | Potency (JEG-3) | Potency (OV90) | Potency (PA-1)

C=CC(=O)N1CCCN(c2cc(NCCC(=O)O)nc(-c3ccccn3)n2)CC1
inactive: Potency (C33A) | Potency (CAOV3) | Potency (CASKI) | Potency (HeLa) | Potency (Hek293T) | Potency (JEG-3) | Potency (PA-1)

C=C1C(=O)OC2/C=C(\C)CC/C=C(\C=O)C(OC)C(OC(=O)C(C)CC)C12 (stereo not given)
inactive: Potency (C33A) | Potency (CAOV3) | Potency (CASKI) | Potency (HeLa) | Potency (JEG-3) | Potency (OV90) | Potency (PA-1)

C=C1C(=O)O[C@@H]2C[C@H](C)[C@@H]3CC(=O)[C@H](O)[C@@]3(C)C[C@H]12
active: Potency (PA-1) 25.1 µM
inactive: Potency (C33A) | Potency (CAOV3) | Potency (CASKI) | Potency (HeLa) | Potency (Hek293T) | Potency (JEG-3) | Potency (OV90)

CC[C@@H](C)[C@@H]1OC2(C=C[C@H]1C)C[C@@H]1C[C@H](C/C=C(\C)[C@H](O[C@H]3C[C@H](OC)[C@H](O[C@H]4C[C@H](OC)[C@H](NC(C)=O)[C@H](C)O4)[C@H](C)O3)[C@H](C)/C=C/C=C3\CO[C@H]4[C@H](O)C(C)=C[C@@H](C(=O)O1)[C@@]34O)O2 (stereo not given in full)
inactive: Potency (C33A) | Potency (CAOV3) | Potency (CASKI) | Potency (Es-2) | Potency (OV90)

C=C(C)Cn1c(SCC(=O)c2cccs2)nc2sc3c(c2c1=O)CCCC3
inactive: Potency (C33A) | Potency (CAOV3) | Potency (CASKI) | Potency (Es-2) | Potency (OV90)

O=S(=O)(c1ccccc1)N(CC(F)(F)F)c1ccc(C(O)(C(F)(F)F)C(F)(F)F)cc1
inactive: Potency (C33A) | Potency (CAOV3) | Potency (CASKI) | Potency (HeLa) | Potency (Hek293T) | Potency (JEG-3) | Potency (OV90) | Potency (PA-1)

C[C@@H]1O[C@@H](O[C@H]2[C@H](OC(=O)[C@]34CCC(C)(C)C[C@H]3C3=CCC5[C@@]6(C)C[C@H](O)[C@H](O[C@@H]7O[C@H](C(=O)O)[C@@H](O)[C@H](O)[C@H]7O)[C@@](C)(CO)C6[C@H](O)C[C@@]5(C)[C@]3(C)C[C@H]4O)O[C@@H](CO)[C@@H]2O)[C@H](O)[C@H](O)[C@H]1O[C@@H]1OC[C@@H](O)[C@H](O[C@H]2OC[C@](O)(CO)[C@H]2O)[C@H]1O (stereo not given in full)
inactive: activity change, negative = cytotoxicity (C33A) -18.2% [at 6.55 µM] | activity change, negative = cytotoxicity (CAOV3) -15.4% [at 6.55 µM] | activity change, negative = cytotoxicity (CASKI) -0.268% [at 6.55 µM] | activity change, negative = cytotoxicity (HeLa) -1.36% [at 6.55 µM] | activity change, negative = cytotoxicity (Hek293T) -4.09% [at 6.55 µM] | activity change, negative = cytotoxicity (JEG-3) -17.4% [at 6.55 µM] | activity change, negative = cytotoxicity (OV90) -4.96% [at 6.55 µM]

Nc1ncnc2c1c(-c1ccc(Cl)cc1)nn2-c1cccc(-c2cnnn2Cc2cccc(-c3ccccc3)c2)c1
inactive: Potency (C33A) | Potency (CAOV3) | Potency (CASKI) | Potency (HeLa) | Potency (Hek293T) | Potency (JEG-3) | Potency (OV90)

CCn1c(=O)c(-c2ccc(Cl)cc2Cl)cc2cnc(Nc3ccc(N4CCNCC4)c(F)c3)nc21
inactive: Potency (C33A) | Potency (CAOV3) | Potency (CASKI) | Potency (Es-2) | Potency (Hek293T) | Potency (JEG-3) | Potency (OV90) | Potency (PA-1)

CCOc1cc(C(C)(C)C)ccc1C1=N[C@@](C)(c2ccc(Cl)cc2)[C@@](C)(c2ccc(Cl)cc2)N1C(=O)N1CCN(CC(=O)N2CCOCC2)CC1
inactive: Potency (C33A) | Potency (CAOV3) | Potency (CASKI) | Potency (Es-2) | Potency (Hek293T) | Potency (JEG-3) | Potency (OV90)
active: Potency (PA-1) 10 µM

Cc1cc(OCCCS(C)(=O)=O)cc(C)c1-c1cccc(COc2ccc(C3=CC(=O)NS3=O)cc2)c1 (stereo not given)
inactive: Potency (C33A) | Potency (CAOV3) | Potency (Es-2) | Potency (Hek293T) | Potency (JEG-3)

N#Cc1cc(-c2ccnc(Nc3ccc(N4CCOCC4)cc3)n2)ccc1OC1CCOCC1
inactive: Potency (C33A) | Potency (CASKI) | Potency (Es-2) | Potency (HeLa) | Potency (Hek293T) | Potency (JEG-3) | Potency (OV90)

CC(NC(=O)Cc1cc(F)cc(F)c1)C(=O)NC1C(=O)N(C)c2ccccc2-c2ccccc21 (stereo not given)
inactive: Potency (C33A) | Potency (CASKI) | Potency (Es-2) | Potency (HeLa) | Potency (Hek293T) | Potency (JEG-3) | Potency (OV90)

CN(CC1COCCO1)S(=O)(=O)Nc1ccc2ccc3ncc(-c4cnn(C)c4)cc3c(=O)c2c1 (stereo not given)
inactive: Potency (C33A) | Potency (CASKI) | Potency (Es-2) | Potency (Hek293T) | Potency (JEG-3) | Potency (OV90)
active: Potency (HeLa) 14.1 µM

C/C1=C\[C@@H](C)C[C@@H](C)[C@@H](Cc2cnco2)OC(=O)/C(C)=C/[C@@H](C)C[C@@H](C)[C@@H](Cc2cnco2)OC1=O
inactive: Potency (C33A) | Potency (CAOV3) | Potency (HeLa) | Potency (JEG-3) | Potency (OV90) | Potency (PA-1)

CCC(CC)C(c1ccc(Nc2nc3ccccc3s2)cc1)n1cncn1 (stereo not given)
active: Potency (C33A) 25.1 µM | Potency (CAOV3) 28.2 µM | Potency (HeLa) 35.5 µM | Potency (JEG-3) 31.6 µM | Potency (OV90) 31.6 µM | Potency (PA-1) 22.4 µM

COC(=O)C1=COC(O[C@@H]2O[C@H](CO[C@@H]3O[C@H](COC(=O)/C=C\c4ccc(O)cc4)[C@@H](O)[C@H](O)[C@H]3O)[C@@H](O)[C@H](O)[C@H]2O)C2C(CO)=CCC12 (stereo not given in full)
inactive: Potency (C33A) | Potency (CAOV3) | Potency (OV90)

CC(=O)O[C@@]12CO[C@@H]1C[C@H](O)[C@@]1(C)C(=O)[C@H](O)C3=C(C)[C@@H](OC(=O)[C@H](O)[C@@H](NC(=O)OC(C)(C)C)c4ccccc4)C[C@@](O)([C@@H](OC(=O)c4ccccc4)C12)C3(C)C (stereo not given in full)
inactive: Potency (C33A) | Potency (CAOV3) | Potency (JEG-3) | Potency (OV90)

C/C=C\NC(=O)C1NC(=O)C(CC(N)=O)NC(=O)C(NC(=O)C(=O)C(C)CC)Cc2ccc(O)c(c2)-c2cccc3c2NC(=O)C3(O)C1O (stereo not given)
inactive: Potency (C33A) | Potency (CASKI) | Potency (Es-2) | Potency (HeLa) | Potency (Hek293T) | Potency (JEG-3) | Potency (OV90)

CN(C)C(=O)NC1(c2ccccc2)CCN(CCC[C@]2(c3ccc(Cl)c(Cl)c3)CCCN(C(=O)c3ccccc3)C2)CC1
active: Potency (CAOV3) 20 µM
inactive: Potency (C33A) | Potency (HeLa) | Potency (JEG-3)
